This note sets out measurements from PubChem BioAssay (NCATS).

Records with an inconclusive call do not appear. The source made the active and inactive calls. Unless noted, the call rests on the fitted dose curve; in most records, active means well fitted curve in the direction sought with a large enough effect; inconclusive means small, poorly fitted or top-dose-only effect, or another doubt; inactive means no such curve, though single readings can be large; an effect the other way counts as inactive or inconclusive. Where a SMILES comes first, the peptide text is derived from it. [ ]: non-standard residue; d: D form. The star is where a group is joined. Dolaproine = CO[C@@H]([C@@H]1CCCN1)[C@@H](C)C(=O)O; Dil = CC[C@H](C)[C@H](NC)[C@@H](CC(=O)O)OC; Doe = c1ccc(C[C@H](N*)c2nccs2)cc1; Aib = CC(C)(N)C(=O)O

Test [1] deals with Zika virus NS2B-NS3 protease (unlinked complex). Put plainly: Primary screen GU Rhodamine qHTS for Zika virus inhibitors: Unlinked NS2B-NS3 protease assay (AID 1347159). Further: on the % scale 0 is the no-effect control and ±100 the full control effect; nearly all actives have a fitted effect of over 60% in size. An outline of the steps:
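Noncovalent NS2B hydrophilic domain/NS3 protease complex (25 nM final) in 10 mM Tris-HCl pH 8.0, 0.01% Tween 20, preincubated 15 min with compounds (up to 114 microM), then 1.5 microM Rhodamine110 substrate. Fluorescence change over 15 min fitted to 4-parameter Hill.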
In general terms: qHTS replaces the single test concentration by a dilution series.

A short description of test [2]: Primary qHTS for inhibitors of nuclear receptor binding SET domain protein 2 (NSD2) in an isogenic RCH-ACV NSD2 p.E1099K mutant (9B) (AID 1645876). Further: nearly all actives have a fitted effect of over 70% in size. Further: potency means the concentration at half of the fitted maximal effect.
Test [3] is described as follows: Primary qHTS for inhibitors of nuclear receptor binding SET domain protein 2 (NSD2) in an RCH-ACV wild type WT cells (2C) (AID 1645877). Further: nearly all actives have a fitted effect of over 70% in size. Further: potency means the concentration at half of the fitted maximal effect.
Test [4] deals with CRL-7250. As to the kind of experiment: Cytotoxic Profiling of Annotated Libraries Using Quantitative High-Throughput Screening (AID 1296008). Further: nearly all actives have a fitted effect of over 60% in size. Further: potency means the concentration at half of the fitted maximal effect. On max response: on the % scale 0 is the no-effect control and ±100 the full control effect. As to conditions: Five cell lines viability, CellTiter-Glo ATP luminescence, 48-72 h; max response: stronger effect = lower value. An outline of the steps:
(§1)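 Cells exposed to compounds for 48 or 72 hr at 37 degrees Celsius. Viability read as ATP-coupled luminescence with CellTiter-Glo after 10 min at room temperature.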

Test [5] is described as follows: P-glycoprotein substrates identified in KB-8-5-11 adenocarcinoma cell line, qHTS therapeutic library screen (AID 1346987). Further: nearly all actives have a fitted effect of over 65% in size. Further: potency means the concentration at half of the fitted maximal effect. In short, it runs like this:
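KB-8-5-11: colchicine-selected sub-line of KB-3-1 over-expressing P-gp; assay medium lacked colchicine. 72 h drug exposure at 37 degree C, CellTiter-Glo.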

Another test concerns HACAT. As to the kind of experiment: qHTS assay to identify novel small-molecules to repurpose for Merkel cell carcinoma treatment (AID 1296009). Further: nearly all actives have a fitted effect of over 60% in size. As to conditions: MCC and control cell lines, CellTiter-Glo viability, 72 h; at 44.8 µM (top of the series) unless noted. An outline of the steps: (§2)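 Cells were incubated with compound for 72 hr at 37 degree celsius before CellTiter-Glo addition. Luminescence was normalized with no-cell wells as full cytotoxicity and DMSO as baseline.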

In a further test the test system is HeLa. As to the kind of experiment: Primary qHTS to identify gynecologic anti-cancer compounds using libraries of approved drugs and bioactive compounds (AID 1345084). Further: nearly all actives have a fitted effect of over 55% in size. Further: potency means the concentration at half of the fitted maximal effect. Conditions: Gynecologic cancer cell panel viability, ATPlite luminescence, 48 h; series mostly up to 57.5 µM. In short, it runs like this:
(§3)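 Cells, 1,000 per well, plated 16 h, then exposed 48 h at 37 C to compounds. Viability by ATPlite luminescence after 15 min at room temperature.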

The subject of another test is SKOV3. The test is described as above. As to conditions: Gynecologic cancer cell panel viability, ATPlite luminescence, 48 h; series mostly up to 57.5 µM. An outline of the steps: as §3
(ATP-based viability assays read luminescence as a measure of living cells.)

The nature of test [6]: P-glycoprotein substrates identified in KB-3-1 adenocarcinoma cell line, qHTS therapeutic library screen (AID 1346986). Further: nearly all actives have a fitted effect of over 60% in size. In short, it runs like this: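 Compounds were tested in dose-response against KB-3-1 and KB-8-5-11 cells at 37 degree C for 72 h, and viability was measured by luminescence. AC50 values came from curve fitting with class-based activity calls.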
Another test deals with KB-3-1. Put plainly: Cytotoxic Profiling of Annotated Libraries Using Quantitative High-Throughput Screening (AID 1296008). Further: nearly all actives have a fitted effect of over 60% in size. Further: potency means the concentration at half of the fitted maximal effect. On max response: on the % scale 0 is the no-effect control and ±100 the full control effect. Conditions: Five cell lines viability, CellTiter-Glo ATP luminescence, 48-72 h; max response: stronger effect = lower value. An outline of the steps:
as §1

Test [7] has as its system CRL-7250. Put plainly: qHTS assay to identify novel small-molecules to repurpose for Merkel cell carcinoma treatment (AID 1296009). Further: nearly all actives have a fitted effect of over 60% in size. Conditions: MCC and control cell lines, CellTiter-Glo viability, 72 h; series mostly up to 92 µM. An outline of the steps: as §2
The target in test [8] is Cytochrome P450 2D6 (Homo sapiens) (UniProt P10635). Put plainly: Cytochrome P450 family 2 subfamily D member 6 (CYP2D6) small molecule antagonists: luciferase biochemical (cell-free) qHTS assay (AID 1645840; active means well fitted curve in the direction sought with a large enough effect in the repeat runs; an effect the other way counts as inactive or inconclusive; further: nearly all actives have a fitted effect of over 55% in size; further: potency means the concentration at half of the fitted maximal effect). An outline of the steps: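 P450-Glo luminescent screen: recombinant CYP2D6 enzyme–proluciferin substrate mix preincubated with compound 10 min at room temperature, then NADPH regeneration added for 1 h at room temperature. Detection reagent added for 20 min; luciferin light read as relative luminescence units.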

Test [9] has as its target Cytochrome P450 2C9 (Homo sapiens) (UniProt P11712). Put plainly: Cytochrome P450 family 2 subfamily C member 9 (CYP2C9) small molecule antagonists: luciferase biochemical (cell-free) qHTS assay (AID 1645842; active means well fitted curve in the direction sought with a large enough effect in the repeat runs; an effect the other way counts as inactive or inconclusive; further: on the % scale 0 is the no-effect control and ±100 the full control effect; nearly all actives have a fitted effect of over 55% in size). An outline of the steps:
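Luminescence, after 20 min with luciferin detection reagent, reflected CYP2C9 turnover during a 1 h NADPH-driven reaction at 37C. Enzyme-substrate mix contained 0.4% bovine serum albumin and was preincubated with compound 10 min at room temperature.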

Test [10] has as its target Catechol O-methyltransferase (Homo sapiens) (UniProt P21964). Put plainly: Confirmatory Screen for Target Class Profiling of Small Molecule Inhibitors of Methyltransferases (AID 1745852). On activity change, negative = inhibition: on the % scale 0 is the no-effect control and ±100 the full control effect. As to conditions: MTase-Glo luminescence, SAH detection, recombinant enzyme; measured here: COMT max response; stronger effect = lower value.
Test [11] concerns the target Guanidinoacetate N-methyltransferase (Homo sapiens) (UniProt Q14353). Described as above. As to conditions: activity change, negative = inhibition: at 57.3 µM (top of the series) unless noted.
Test [12] concerns the target Nicotinamide N-methyltransferase (Homo sapiens) (UniProt P40261). The description is as above. As to conditions: MTase-Glo luminescence, SAH detection, recombinant enzyme; measured here: NNMT max response; stronger effect = lower value.
Test [13] deals with Phenylethanolamine N-methyltransferase (Homo sapiens) (UniProt P11086). Described as above. As to conditions: MTase-Glo luminescence, SAH detection, recombinant enzyme; measured here: PNMT max response; stronger effect = lower value.
For another test, the system named is NIH3T3. Put plainly: qHTS assay to identify novel small-molecules to repurpose for Merkel cell carcinoma treatment (AID 1296009). Further: nearly all actives have a fitted effect of over 60% in size. Conditions: MCC and control cell lines, CellTiter-Glo viability, 72 h; at 44.8 µM (top of the series) unless noted. In short, it runs like this:
as §2

For another test, the system named is HEK293. As to the kind of experiment: Cytotoxic Profiling of Annotated Libraries Using Quantitative High-Throughput Screening (AID 1296008). Further: nearly all actives have a fitted effect of over 60% in size. Further: potency means the concentration at half of the fitted maximal effect. On max response: on the % scale 0 is the no-effect control and ±100 the full control effect. As to conditions: Five cell lines viability, CellTiter-Glo ATP luminescence, 48-72 h; max response: stronger effect = lower value. In short, it runs like this:
as §1

Chain of Cytochrome P450 2C9 (Homo sapiens) (P11712 whole entry, looked up): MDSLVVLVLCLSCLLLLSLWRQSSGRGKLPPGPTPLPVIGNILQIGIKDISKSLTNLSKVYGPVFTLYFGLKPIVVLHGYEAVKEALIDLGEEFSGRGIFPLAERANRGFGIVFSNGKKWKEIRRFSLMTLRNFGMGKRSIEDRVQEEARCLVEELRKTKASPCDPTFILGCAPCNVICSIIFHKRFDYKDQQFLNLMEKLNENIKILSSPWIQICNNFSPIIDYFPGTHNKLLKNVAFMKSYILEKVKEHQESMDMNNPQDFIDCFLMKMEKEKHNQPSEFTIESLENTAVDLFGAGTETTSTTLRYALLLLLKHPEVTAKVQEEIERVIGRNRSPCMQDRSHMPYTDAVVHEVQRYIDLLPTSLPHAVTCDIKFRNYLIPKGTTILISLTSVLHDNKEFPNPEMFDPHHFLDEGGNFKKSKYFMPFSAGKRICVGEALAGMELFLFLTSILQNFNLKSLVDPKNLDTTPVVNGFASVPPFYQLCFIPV
Chain of Cytochrome P450 2D6 (Homo sapiens) (P10635 whole entry, looked up): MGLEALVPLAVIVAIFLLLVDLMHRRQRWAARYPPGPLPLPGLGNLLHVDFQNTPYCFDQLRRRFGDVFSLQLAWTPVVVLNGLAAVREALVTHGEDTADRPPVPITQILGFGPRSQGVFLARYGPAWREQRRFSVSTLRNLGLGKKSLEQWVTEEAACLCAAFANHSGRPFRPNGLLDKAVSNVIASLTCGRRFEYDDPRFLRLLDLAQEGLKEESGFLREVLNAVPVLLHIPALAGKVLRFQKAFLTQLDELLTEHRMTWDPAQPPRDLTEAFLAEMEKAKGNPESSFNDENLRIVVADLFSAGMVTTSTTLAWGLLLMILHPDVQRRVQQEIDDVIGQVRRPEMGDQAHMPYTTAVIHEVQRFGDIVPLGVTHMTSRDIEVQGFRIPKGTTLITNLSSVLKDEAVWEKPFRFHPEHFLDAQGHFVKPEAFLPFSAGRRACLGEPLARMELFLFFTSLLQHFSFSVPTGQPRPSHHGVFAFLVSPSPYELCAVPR
Chain of Phenylethanolamine N-methyltransferase (Homo sapiens) (P11086 whole entry, looked up): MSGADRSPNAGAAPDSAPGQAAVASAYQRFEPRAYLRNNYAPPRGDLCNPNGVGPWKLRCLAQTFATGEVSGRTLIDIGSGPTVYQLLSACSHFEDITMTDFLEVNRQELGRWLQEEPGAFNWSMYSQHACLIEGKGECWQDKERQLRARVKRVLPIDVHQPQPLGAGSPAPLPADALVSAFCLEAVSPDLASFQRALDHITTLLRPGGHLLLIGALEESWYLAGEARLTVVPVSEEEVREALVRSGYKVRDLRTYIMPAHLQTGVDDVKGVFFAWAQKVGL
Chain of Catechol O-methyltransferase (Homo sapiens) (P21964 whole entry, looked up): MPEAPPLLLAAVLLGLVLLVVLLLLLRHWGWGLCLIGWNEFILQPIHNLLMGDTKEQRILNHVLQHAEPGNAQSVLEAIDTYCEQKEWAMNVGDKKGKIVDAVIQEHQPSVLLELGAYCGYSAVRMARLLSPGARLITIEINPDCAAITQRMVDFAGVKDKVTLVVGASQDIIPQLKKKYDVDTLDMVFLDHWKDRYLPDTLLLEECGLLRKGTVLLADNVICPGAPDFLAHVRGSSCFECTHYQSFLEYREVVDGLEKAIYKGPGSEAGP
Chain of Nicotinamide N-methyltransferase (Homo sapiens) (P40261 whole entry, looked up): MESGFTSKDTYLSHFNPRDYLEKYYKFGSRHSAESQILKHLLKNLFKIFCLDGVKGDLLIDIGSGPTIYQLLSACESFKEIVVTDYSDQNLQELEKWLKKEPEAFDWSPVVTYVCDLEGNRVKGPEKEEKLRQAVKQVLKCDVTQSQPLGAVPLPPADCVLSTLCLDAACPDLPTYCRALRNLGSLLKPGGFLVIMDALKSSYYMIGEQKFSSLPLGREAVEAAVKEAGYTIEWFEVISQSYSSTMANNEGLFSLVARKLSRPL

Consider `C[C@]12CC[C@H](O)CC1=CC[C@@H]1C2CC[C@]2(C)[C@@H](C3=CC(=O)OC3)CC[C@]12O` (stereo partly specified), for which the Potency entry in test [1] was “inactive”. The Potency in [2] was 3190 nM (active); in test [3], 4500 nM (active); in the test on CRL-7250 [4], 5080 nM (active).
On to `C/C=C(\C)C(O)C(C)/C=C(C)/C=C/C/C(C)=C/Cc1nc(OC)c(OC)c(O[C@@H]2O[C@@H](C)[C@H](O)[C@@H](O)[C@H]2O)c1C` (stereo partly specified), for which the Potency entry (in test [5]; in the test on HeLa) was “inactive” throughout. Also, the Potency was 3550 nM (active) in [2], 3990 nM (active) in test [3], 796 nM (active) in the test on CRL-7250 [4] and 3160 nM (active) in the test with SKOV3. Moreover, the outcome in the test with HACAT was “inactive [at 17.4 µM]”.
As to `CCC1CC2CN3CCc4c([nH]c5ccccc45)C(C(=O)OC)(C2)C13` (stereo unspecified), the Potency entry (in test [6]; in test [5]; in test [1]; in [2]; in [3]; in the test with HeLa) was “inactive” in each case. For the same compound, in the test on CRL-7250 [4], the max response was 3.09% (inactive). Moreover, in the test on KB-3-1, the outcome is “inactive”.
Regarding `O=C(NCCN1CCC2(CC1)C(=O)NCN2c1cccc(F)c1)c1ccc(F)c(F)c1`, the figures for the Potency in [5], in [2] and in test [3] were 16400 nM (active), 23000 nM (active) and 14500 nM (active), respectively. Further, the Potency entry (in test [1]; in the test with CRL-7250 [7]; in the test on HeLa; with SKOV3) was “inactive” in each case. The outcome with CRL-7250 [4] is “inactive”.
Take `Cc1[nH]c2ccc(Cl)cc2c1CCN(C)C`: the Potency entry (in test [5]; in [9]; in test [2]; in the test with HeLa) was “inactive” each time. Further, the Potency in [8] is 3380 nM (active). The activity in test [10] is -4.16%; in test [12], -4.68%; in [13], -3.11%. Also, the activity change, negative = inhibition in [11] is -1.82%. For the same compound, the max response in the test on CRL-7250 [4] is -0.626% (inactive). For the same compound, the outcome in the test on NIH3T3 is “inactive”.
For `C[C@@H]1O[C@@H](O[C@H]2CC[C@@]3(C)C(CC[C@@H]4C3CC[C@]3(C)[C@@H](C5=CC(=O)OC5)CC[C@]43O)C2)[C@H](O[C@@H]2O[C@H](CO)[C@@H](O)[C@H](O)[C@H]2O)[C@H](O)[C@H]1O` (stereo partly specified), the Potency was 485 nM (active) in test [5]; 171 nM (active) in [2]; 485 nM (active) with HEK293; 862 nM (active) in the test with KB-3-1; 1260 nM (active) in the test on HeLa; 2240 nM (active) with SKOV3. In addition, the Potency result in test [1] is “inactive”.
Take `CC[C@H](C)[C@@H]([C@@H](CC(=O)N1CCC[C@H]1[C@H](OC)[C@@H](C)C(=O)N[C@@H](Cc1ccccc1)c1nccs1)OC)N(C)C(=O)[C@@H](NC(=O)C(C)(C)N)C(C)C` (H-[Aib]V[Dil][Dolaproine]-Doe): the results for the Potency (in [5]; in the test with KB-3-1) were 146 nM (active) and 1 nM (active), respectively. In addition, the Potency result (in test [2]; in test [3]; with SKOV3) was “inactive” in each case. Also, in the test with HEK293, the max response was -94.9% (inactive). The outcome in the test on HACAT was “inactive”.
Consider `C[C@@H]1O[C@@H](O[C@H]2CC[C@@]3(C)C(CC[C@@H]4C3CC[C@]3(C)[C@@H](C5=CC(=O)OC5)CC[C@]43O)C2)[C@H](O)[C@H](O)[C@H]1O` (stereo partly specified), for which the Potency is 709 nM (active) in [5]; 200 nM (active) in test [2]; 632 nM (active) in [3]; 632 nM (active) in the test on HEK293; 796 nM (active) with KB-3-1; 2000 nM (active) in the test on SKOV3. The Potency entry in test [1] is “inactive”.
For `CC(=O)NCCCOc1ccc(C(=O)N2CCC(N3C(=O)CCc4ccccc43)CC2)cc1`, the Potency result (in test [5]; in [8]; in test [9]; with HeLa; with SKOV3) was “inactive” throughout. Moreover, the max response in the test with CRL-7250 [4] is 0.176% (inactive); with KB-3-1 it was 5.83% (inactive).
